# Test results from the supplement of paper PMC12494721.
# Counter-ions that a name gives are not always drawn.
# Experiments:
# Details in all cases: incubation time: 27 h, anaerobic, 37 °C;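 for the amine columns active = adjusted P below 0.05 in both replicates with a change the same way and a mean fold change under 0.8 or over 1.25; inactive = the rest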
# [1] = tested on: Clostridium sporogenes DSM 1664; assay: growth (OD595) fold change vs plate DMSO controls (fold change (ratio)); higher = more growth
# Procedure, shortened: (§1)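 Anaerobic mGAM cultures in 96-well plates were grown for 27 h at 37 °C, and absorbance was then read at 595 nm. After blank and compound background correction with 20 µM compound solutions in water, a calibration factor of 5 gave OD. Growth is the fold change relative to the median of each plate's DMSO controls. Values are means of 2 biological replicates, with fold changes above 1.5 set to NA.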
# [2] = tested on: Escherichia coli IAI1; assay: as above
# Procedure, shortened: as §1
# [3] = tested on: Klebsiella aerogenes DSM 30053; assay: as above
# Procedure, shortened: as §1
# [4] = tested on: Ruminococcus gnavus DSM 108212; assay: as above
# Procedure, shortened: as §1
# [5] = tested on: Klebsiella aerogenes DSM 30053; assay: fold change of Histamine concentration vs plate DMSO controls (fold change (ratio)); higher = more amine produced, active = hit call of the paper (significant change in both replicates, either direction)
# Procedure, shortened: (§2)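 In 80 µL wells, cultures of four gut bacterial strains in mGAM started at OD 0.1 before a 1:1 dilution and grew anaerobically at 37 °C for 27 h. Compounds were added to 20 µM final, except sweeteners at 50 µM final. After extraction of whole cultures with cold acetonitrile/methanol plus 0.1% formic acid and centrifugation, amines were measured by LC–triple-quadrupole MS in dynamic MRM mode against external calibration curves, with within-batch drift correction. Values give fold change over DMSO controls on the same plate, averaged across 2 biological replicates.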
# [6] = tested on: Clostridium sporogenes DSM 1664; assay: fold change of Tryptamine concentration vs plate DMSO controls (fold change (ratio)); higher = more amine produced, active = hit call of the paper (significant change in both replicates, either direction)
# Procedure, shortened: as §2
# [7] = tested on: Ruminococcus gnavus DSM 108212; assay: as above
# Procedure, shortened: as §2
# [8] = tested on: Escherichia coli IAI1; assay: fold change of Putrescine concentration vs plate DMSO controls (fold change (ratio)); higher = more amine produced, active = hit call of the paper (significant change in both replicates, either direction)
# Procedure, shortened: as §2
# [9] = tested on: Klebsiella aerogenes DSM 30053; assay: as above
# Procedure, shortened: as §2
# [10] = tested on: Escherichia coli IAI1; assay: fold change of Cadaverine concentration vs plate DMSO controls (fold change (ratio)); higher = more amine produced, active = hit call of the paper (significant change in both replicates, either direction)
# Procedure, shortened: as §2
# [11] = tested on: Klebsiella aerogenes DSM 30053; assay: as above
# Procedure, shortened: as §2
# [12] = tested on: Ruminococcus gnavus DSM 108212; assay: fold change of 2-Phenylethylamine concentration vs plate DMSO controls (fold change (ratio)); higher = more amine produced, active = hit call of the paper (significant change in both replicates, either direction)
# Procedure, shortened: as §2
Compound,growth [1],growth [2],growth [3],growth [4],fold change of Histamine concentration [5],fold change of Tryptamine concentration [6],fold change of Tryptamine concentration [7],fold change of Putrescine concentration [8],fold change of Putrescine concentration [9],fold change of Cadaverine concentration [10],fold change of Cadaverine concentration [11],fold change of 2-Phenylethylamine concentration [12]
CCCCNC(=O)NS(=O)(=O)c1ccc(C)cc1 [Tolbutamide] (20 µM),0.926,0.985,0.957,0.746,1.04 (inactive),1.02 (inactive),1.01 (inactive),0.978 (inactive),0.988 (inactive),1 (inactive),1 (inactive),1.04 (inactive)
COC(=O)[C@H]1[C@H]2C[C@@H]3c4[nH]c5cc(OC)ccc5c4CCN3C[C@H]2C[C@@H](OC(=O)c2cc(OC)c(OC)c(OC)c2)[C@@H]1OC [Reserpine] (20 µM),1.21,0.987,1.02,1.01,0.943 (inactive),1.07 (inactive),1.04 (inactive),0.935 (inactive),0.983 (inactive),0.966 (inactive),1.01 (inactive),1.07 (inactive)
OC[C@H](O)C(O)[C@@H](O)CO [L-Arabinitol] (50 µM),1.11,0.995,0.979,0.985,1 (inactive),0.956 (inactive),0.939 (inactive),1.06 (inactive),1.02 (inactive),0.981 (inactive),0.984 (inactive),0.908 (inactive)
Nc1ccc(S(=O)(=O)Nc2cnc3ccccc3n2)cc1 [Sulfaquinoxaline sodium salt] (20 µM),1.03,1.01,0.991,0.994,1.04 (inactive),0.987 (inactive),0.985 (inactive),0.911 (inactive),1.02 (inactive),1.01 (inactive),0.991 (inactive),0.981 (inactive)
CCCC(=O)Nc1ccc(OCC(O)CNC(C)C)c(C(C)=O)c1 (stereo unspecified) [Acebutolol hydrochloride] (20 µM),0.937,0.989,0.971,0.781,1.06 (inactive),1.03 (inactive),1.03 (inactive),0.996 (inactive),1.01 (inactive),0.958 (inactive),0.99 (inactive),0.985 (inactive)
Nc1ccc(S(=O)(=O)Nc2ncccn2)cc1 [Sulfadiazine] (20 µM),0.978,0.939,1.06,0.958,0.966 (inactive),0.955 (inactive),0.997 (inactive),0.976 (inactive),1 (inactive),1.03 (inactive),1.01 (inactive),1.02 (inactive)
CCCCCCC[N+](CC)(CC)CCCCc1ccc(Cl)cc1 [Clofilium tosylate] (20 µM),1.2,0.984,1.07,1.26,0.897 (inactive),1.32 (inactive),0.792 (inactive),1.17 (inactive),0.968 (inactive),0.947 (inactive),1.03 (inactive),0.867 (inactive)
O=C1NCN(c2ccccc2)C12CCN(CCCC(c1ccc(F)cc1)c1ccc(F)cc1)CC2 [Fluspirilene] (20 µM),0.921,0.951,1.01,1.01,0.981 (inactive),0.959 (inactive),0.814 (inactive),0.996 (inactive),0.994 (inactive),1.02 (inactive),0.995 (inactive),0.884 (inactive)
CC1(C)[C@@H](OC(=O)CCC(=O)O)CC[C@]2(C)[C@H]3C(=O)C=C4[C@@H]5C[C@@](C)(C(=O)O)CC[C@]5(C)CC[C@@]4(C)[C@]3(C)CC[C@@H]12 [Carbenoxolone disodium salt] (20 µM),1.06,0.984,0.977,0.91,1.03 (inactive),0.925 (inactive),1.04 (inactive),1.04 (inactive),1.02 (inactive),0.999 (inactive),0.993 (inactive),1.07 (inactive)
CCCCC(=O)O[C@H]1CC[C@H]2[C@@H]3CCc4cc(O)ccc4[C@H]3CC[C@]12C [Estradiol Valerate] (20 µM),0.581,0.995,0.996,1.05,0.898 (inactive),0.24 (active),1 (inactive),0.88 (inactive),0.925 (inactive),0.926 (inactive),1.05 (inactive),0.953 (inactive)
C[C@]12CC[C@@H]3c4ccc(OS(=O)(=O)O)cc4CC[C@H]3[C@@H]1CCC2=O [Estropipate piperazine salt] (20 µM),1.04,1.01,1.01,1.21,0.996 (inactive),0.974 (inactive),0.96 (inactive),1.04 (inactive),0.985 (inactive),0.947 (inactive),0.993 (inactive),0.89 (inactive)
CCC[C@@H]1C[C@@H](C(=O)N[C@@H]([C@H]2O[C@H](SC)[C@H](O)[C@@H](O)[C@H]2O)[C@H](C)Cl)N(C)C1 [Clindamycin hydrochloride] (20 µM),0.899,0.682,0.934,0.134,1.54 (inactive),0.0905 (active),0.136 (active),0.4 (inactive),0.537 (inactive),0.844 (inactive),0.932 (inactive),0.125 (active)
Cc1ncc([N+](=O)[O-])n1CCO [Metronidazole] (20 µM),0.00188,1.04,1.02,0.0847,0.975 (inactive),0.011 (active),0.0917 (active),0.94 (inactive),1.05 (inactive),0.997 (inactive),1.1 (inactive),0.0796 (active)
"CC(C)(S)C(N)C(=O)O (racemic) [D,L-Penicillamine] (20 µM)",1.05,1.08,1.02,0.873,0.909 (inactive),0.993 (inactive),0.968 (inactive),0.99 (inactive),0.954 (inactive),1 (inactive),0.974 (inactive),0.956 (inactive)
NNc1nncc2ccccc12 [Hydralazine hydrochloride] (20 µM),0.972,0.997,1,0.792,1.07 (inactive),0.967 (inactive),1.03 (inactive),0.983 (inactive),1.01 (inactive),0.997 (inactive),0.994 (inactive),0.96 (inactive)
CCCCC(CC)CNC(=N)NC(=N)NCCCCCCNC(=N)NC(=N)NCC(CC)CCCC (stereo unspecified) [Alexidine dihydrochloride] (20 µM),0.294,0.938,0.967,0.624,1.11 (inactive),0.172 (active),0.0418 (active),1.08 (inactive),1.02 (inactive),1.12 (inactive),0.999 (inactive),0.0355 (active)
C#Cc1cccc(Nc2ncnc3cc(OCCOC)c(OCCOC)cc23)c1 [Erlotinib] (20 µM),0.903,0.969,1.01,0.842,1.05 (inactive),1 (inactive),1.02 (inactive),0.987 (inactive),1.04 (inactive),1.02 (inactive),1.01 (inactive),1.05 (inactive)
O=C1Cc2cc(CCN3CCN(c4nsc5ccccc45)CC3)c(Cl)cc2N1 [Ziprasidone  hydrochloride monohydrate] (20 µM),1.09,1.06,1.03,1.23,1.23 (inactive),0.998 (inactive),0.712 (active),1.12 (inactive),1.1 (inactive),1.08 (inactive),1.06 (inactive),0.771 (active)
"CC(C)NC[C@H](O)COc1ccc(CC(N)=O)cc1 [(S,-) Atenolol] (20 µM)",0,0.913,1.01,0.825,1.04 (inactive),0.0316 (active),0.944 (inactive),0.847 (inactive),1.03 (inactive),0.954 (inactive),1.02 (inactive),0.909 (inactive)
C[C@@H]1CCO[C@H]2Cn3cc(C(=O)NCc4ccc(F)cc4F)c(=O)c(O)c3C(=O)N12 [Dolutegravir] (20 µM),1.06,1.02,0.992,0.891,1.08 (inactive),1.02 (inactive),0.954 (inactive),1.07 (inactive),0.999 (inactive),0.984 (inactive),0.987 (inactive),0.941 (inactive)
CCOC(=O)[C@H](CCc1ccccc1)N[C@@H](C)C(=O)N(CC(=O)O)C1Cc2ccccc2C1 [Delapril Hydrochloride] (20 µM),1.16,0.976,0.982,1.15,1.04 (inactive),0.958 (inactive),0.974 (inactive),1 (inactive),1.02 (inactive),1.01 (inactive),0.998 (inactive),0.905 (inactive)
NC(=O)N/N=C/c1ccc([N+](=O)[O-])o1 [Nitrofural] (20 µM),1.07,1,0.973,0.979,0.768 (inactive),0.906 (inactive),0.792 (active),0.6 (active),0.947 (inactive),1.22 (inactive),1.01 (inactive),0.836 (inactive)
O=C(O)c1cc(/N=N/c2ccc(S(=O)(=O)Nc3ccccn3)cc2)ccc1O [Sulfasalazine] (20 µM),0.986,1,1.05,0.978,0.971 (inactive),1.01 (inactive),1 (inactive),0.913 (inactive),0.995 (inactive),1.01 (inactive),1.01 (inactive),0.954 (inactive)
